ChEMBL document CHEMBL3988442, “University of Dundee, Small-Polar-MMV Screening Library” (2021)
For some assays here: Entries with a potency or affinity are not part of this list.

Experiments:
Set-up in all cases: scale not given: direction of the effect not stated beside the values
[1] = molecular target: Protein translocase subunit SecA (Escherichia coli (strain K12)) (UniProt P10408); experiment: Assay to Identify E. coli SecA ATPase Inhibitors; format: functional; details: 30 µM
[2] = molecular target: T1, Ubiquitin-activating enzyme e1, putative (Leishmania donovani (strain BPK282A1)) (UniProt E9BSI1); experiment: Leishmania donovani Ubiquitin Activating Enzyme (LdE1); format: functional; details: 30 µM
T1 sequence (whole entry): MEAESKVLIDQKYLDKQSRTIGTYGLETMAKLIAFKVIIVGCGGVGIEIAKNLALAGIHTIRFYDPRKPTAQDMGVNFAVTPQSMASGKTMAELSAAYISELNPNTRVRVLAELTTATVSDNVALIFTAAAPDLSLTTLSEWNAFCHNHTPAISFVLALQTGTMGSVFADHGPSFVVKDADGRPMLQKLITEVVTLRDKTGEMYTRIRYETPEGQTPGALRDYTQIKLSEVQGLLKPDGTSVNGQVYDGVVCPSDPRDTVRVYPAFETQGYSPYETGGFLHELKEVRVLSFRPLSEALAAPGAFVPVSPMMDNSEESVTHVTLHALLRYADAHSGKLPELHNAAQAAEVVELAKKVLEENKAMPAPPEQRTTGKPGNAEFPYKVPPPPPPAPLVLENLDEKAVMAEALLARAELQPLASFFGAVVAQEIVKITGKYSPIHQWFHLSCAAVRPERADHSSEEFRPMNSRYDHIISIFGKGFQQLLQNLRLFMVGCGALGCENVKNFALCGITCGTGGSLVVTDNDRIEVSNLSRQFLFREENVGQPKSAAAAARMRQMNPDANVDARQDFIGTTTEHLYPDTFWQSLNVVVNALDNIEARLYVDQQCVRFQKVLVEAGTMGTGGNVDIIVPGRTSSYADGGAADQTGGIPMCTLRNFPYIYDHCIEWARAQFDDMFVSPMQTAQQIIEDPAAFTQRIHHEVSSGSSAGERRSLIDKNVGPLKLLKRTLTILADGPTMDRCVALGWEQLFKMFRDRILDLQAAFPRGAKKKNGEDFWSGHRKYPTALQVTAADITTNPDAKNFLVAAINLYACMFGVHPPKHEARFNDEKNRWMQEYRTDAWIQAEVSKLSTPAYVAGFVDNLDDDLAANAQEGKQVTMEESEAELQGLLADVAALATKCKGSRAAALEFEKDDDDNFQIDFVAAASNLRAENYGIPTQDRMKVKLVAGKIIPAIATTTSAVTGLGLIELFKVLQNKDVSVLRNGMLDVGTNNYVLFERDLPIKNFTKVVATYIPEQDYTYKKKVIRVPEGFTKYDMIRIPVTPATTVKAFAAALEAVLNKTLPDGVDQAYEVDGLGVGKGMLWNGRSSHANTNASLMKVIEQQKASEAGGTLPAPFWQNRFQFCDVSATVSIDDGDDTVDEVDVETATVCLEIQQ

[3] = molecular target: AMP-activated protein kinase, AMPK (Homo sapiens) (UniProt P54646+O43741+P54619+Q9UGJ0+Q9Y478+Q13131+Q9UGI9); experiment: AMP-dependent Kinase enzyme assay. An in vitro enzyme assay that detects ADP turnover that is directly proportional to AMPK activity. This uses naive AMPK that is activated during the assay with MK-8722; format: functional; details: 30 µM
[4] = molecular target: Sialic acid-binding Ig-like lectin 9 (Homo sapiens) (UniProt Q9Y336); experiment: Hs-Siglec9 ALPHAscreen SOP 20170721; details: 10 µM
Chain of Sialic acid-binding Ig-like lectin 9 (Homo sapiens) (Q9Y336 whole entry): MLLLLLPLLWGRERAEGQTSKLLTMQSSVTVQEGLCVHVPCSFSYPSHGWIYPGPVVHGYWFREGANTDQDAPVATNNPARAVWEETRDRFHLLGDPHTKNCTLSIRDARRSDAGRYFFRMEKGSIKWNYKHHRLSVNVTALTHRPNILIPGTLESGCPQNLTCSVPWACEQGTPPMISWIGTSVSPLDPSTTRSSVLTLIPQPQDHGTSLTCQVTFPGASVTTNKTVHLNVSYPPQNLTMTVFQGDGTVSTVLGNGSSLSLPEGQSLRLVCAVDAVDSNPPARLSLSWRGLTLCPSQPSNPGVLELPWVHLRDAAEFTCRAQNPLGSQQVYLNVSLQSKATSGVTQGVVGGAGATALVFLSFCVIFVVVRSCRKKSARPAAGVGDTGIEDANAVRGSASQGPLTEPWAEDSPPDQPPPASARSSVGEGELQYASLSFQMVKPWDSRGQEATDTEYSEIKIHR

Trypanosoma cruzi = experiment: Trypanosoma cruzi phosphomannomutase and mannose-1-phosphate guanylyltransferase assay; format: functional; details: 10 µM
[5] = molecular target: T2, Arginase-2, mitochondrial (Homo sapiens) (UniProt P78540); experiment: in vitro enzyme assay to detect the production of urea directly proportional to the activity of Arginase II; format: functional; details: 33.3 µM; note: in the data most compounds retested in dose-response had high values
T2 sequence (whole entry): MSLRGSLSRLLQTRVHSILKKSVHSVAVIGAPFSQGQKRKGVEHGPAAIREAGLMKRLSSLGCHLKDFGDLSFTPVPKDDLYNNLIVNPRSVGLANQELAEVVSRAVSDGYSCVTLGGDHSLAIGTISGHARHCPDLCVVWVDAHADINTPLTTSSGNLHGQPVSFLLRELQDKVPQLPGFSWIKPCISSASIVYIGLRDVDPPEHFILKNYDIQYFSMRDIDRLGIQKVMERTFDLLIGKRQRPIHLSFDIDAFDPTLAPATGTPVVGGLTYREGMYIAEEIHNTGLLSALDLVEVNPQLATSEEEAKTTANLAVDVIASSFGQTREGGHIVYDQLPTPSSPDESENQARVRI

[6] = molecular target: T3, Proteasome subunit beta (Trypanosoma cruzi) (UniProt O96673); experiment: Trypanosoma cruzi proteasome chymotrypsin-like activity (TcProtChymo) assay.; note: in the data most compounds retested in dose-response had high values; format: functional; details: 9.37 µM
T3 sequence (whole entry): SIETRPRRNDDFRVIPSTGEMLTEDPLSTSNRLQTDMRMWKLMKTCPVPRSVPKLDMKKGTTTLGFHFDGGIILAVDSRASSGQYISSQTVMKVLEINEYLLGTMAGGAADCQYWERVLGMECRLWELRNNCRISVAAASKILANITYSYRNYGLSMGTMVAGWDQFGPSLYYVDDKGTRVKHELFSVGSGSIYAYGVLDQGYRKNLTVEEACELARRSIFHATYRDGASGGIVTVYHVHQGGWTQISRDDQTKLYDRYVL

Homo sapiens = species on record: Homo sapiens; experiment: To identify inhibition of the IFN signalling (Jak-Stat) pathway via expression of an eGFP reporter gene under the control of an IFN-stimulated response element (ISRE) containing MxA promoter.; format: functional; details: 30 µM
[7] = molecular target: T4, Tyrosyl-tRNA synthetase, putative (Trypanosoma cruzi (strain CL Brener)) (UniProt Q4DSP6); experiment: Trypanosoma cruzi tyrosyl tRNA synthetase (TcYRS) _High Tyrosine SOP; format: functional; details: 30 µM; note: in the data most compounds retested in dose-response had high values
T4 sequence (whole entry): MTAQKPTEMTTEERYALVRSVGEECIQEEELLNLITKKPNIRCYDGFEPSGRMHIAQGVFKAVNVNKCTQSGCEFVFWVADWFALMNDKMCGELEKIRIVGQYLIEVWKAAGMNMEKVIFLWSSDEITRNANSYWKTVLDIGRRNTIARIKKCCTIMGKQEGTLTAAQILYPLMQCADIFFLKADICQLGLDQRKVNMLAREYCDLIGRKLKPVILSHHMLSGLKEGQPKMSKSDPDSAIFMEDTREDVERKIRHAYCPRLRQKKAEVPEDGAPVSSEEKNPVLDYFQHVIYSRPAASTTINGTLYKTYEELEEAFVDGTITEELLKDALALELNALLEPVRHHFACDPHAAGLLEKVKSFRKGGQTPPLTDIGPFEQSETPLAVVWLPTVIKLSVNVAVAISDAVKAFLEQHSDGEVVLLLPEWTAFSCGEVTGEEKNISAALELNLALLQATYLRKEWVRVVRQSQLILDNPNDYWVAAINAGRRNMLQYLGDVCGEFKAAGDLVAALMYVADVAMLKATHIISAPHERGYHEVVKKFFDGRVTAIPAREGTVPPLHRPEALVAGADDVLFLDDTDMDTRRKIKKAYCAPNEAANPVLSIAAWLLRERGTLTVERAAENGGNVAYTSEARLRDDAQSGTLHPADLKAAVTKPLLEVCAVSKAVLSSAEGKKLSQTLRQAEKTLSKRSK

[8] = molecular target: T4, Tyrosyl-tRNA synthetase, putative (Trypanosoma cruzi (strain CL Brener)); experiment: Trypanosoma cruzi tyrosyl tRNA synthetase (TcYRS) SOP; format: functional; details: 30 µM
[9] = molecular target: Chromo domain-containing protein 1 (Saccharomyces cerevisiae (strain ATCC 204508 / S288c) (Baker's yeast)) (UniProt P32657); experiment: ScCHD-1 Enzyme Inhibition Assay; format: functional; details: 30 µM; note: in the data most compounds retested in dose-response had high values
Chain of Chromo domain-containing protein 1 (Saccharomyces cerevisiae (strain ATCC 204508 / S288c) (Baker's yeast)) (P32657 whole entry, the tested form may be a part): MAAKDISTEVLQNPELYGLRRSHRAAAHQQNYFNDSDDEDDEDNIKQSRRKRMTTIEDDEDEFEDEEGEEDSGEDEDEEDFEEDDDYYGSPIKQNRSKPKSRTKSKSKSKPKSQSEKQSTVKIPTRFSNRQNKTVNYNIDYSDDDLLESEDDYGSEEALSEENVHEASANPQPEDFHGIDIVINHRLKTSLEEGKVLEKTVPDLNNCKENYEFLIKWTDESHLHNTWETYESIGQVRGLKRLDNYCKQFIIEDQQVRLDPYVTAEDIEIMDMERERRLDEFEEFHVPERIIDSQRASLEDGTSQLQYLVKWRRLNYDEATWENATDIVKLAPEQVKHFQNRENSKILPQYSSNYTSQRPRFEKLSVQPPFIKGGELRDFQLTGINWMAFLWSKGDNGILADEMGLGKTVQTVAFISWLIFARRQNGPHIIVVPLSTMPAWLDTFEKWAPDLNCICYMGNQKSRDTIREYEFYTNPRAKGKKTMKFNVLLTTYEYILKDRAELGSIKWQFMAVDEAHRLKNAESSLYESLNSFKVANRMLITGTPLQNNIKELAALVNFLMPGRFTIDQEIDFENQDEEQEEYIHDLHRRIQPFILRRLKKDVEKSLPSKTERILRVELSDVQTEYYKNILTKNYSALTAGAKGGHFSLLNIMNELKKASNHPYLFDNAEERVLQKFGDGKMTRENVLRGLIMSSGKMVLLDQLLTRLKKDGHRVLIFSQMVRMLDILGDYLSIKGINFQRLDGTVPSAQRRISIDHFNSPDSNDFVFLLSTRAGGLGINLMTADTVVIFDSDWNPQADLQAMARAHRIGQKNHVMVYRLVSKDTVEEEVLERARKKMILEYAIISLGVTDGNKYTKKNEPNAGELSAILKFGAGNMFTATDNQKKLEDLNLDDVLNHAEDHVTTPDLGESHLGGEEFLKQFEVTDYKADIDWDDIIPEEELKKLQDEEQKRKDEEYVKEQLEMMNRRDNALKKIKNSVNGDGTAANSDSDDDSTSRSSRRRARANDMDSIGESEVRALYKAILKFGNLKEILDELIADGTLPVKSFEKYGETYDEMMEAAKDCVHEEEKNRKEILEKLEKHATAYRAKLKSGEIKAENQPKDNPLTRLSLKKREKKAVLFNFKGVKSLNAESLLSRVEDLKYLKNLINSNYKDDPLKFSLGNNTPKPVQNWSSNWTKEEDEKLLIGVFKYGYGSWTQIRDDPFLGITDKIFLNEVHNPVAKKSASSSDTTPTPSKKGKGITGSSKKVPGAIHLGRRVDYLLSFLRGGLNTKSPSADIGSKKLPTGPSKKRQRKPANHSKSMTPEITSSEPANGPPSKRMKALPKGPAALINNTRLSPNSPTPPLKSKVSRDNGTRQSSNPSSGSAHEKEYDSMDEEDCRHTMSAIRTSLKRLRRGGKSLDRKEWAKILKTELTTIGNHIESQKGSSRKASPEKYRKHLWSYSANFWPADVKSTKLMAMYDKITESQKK

Chain of Protein translocase subunit SecA (Escherichia coli (strain K12)) (P10408 whole entry): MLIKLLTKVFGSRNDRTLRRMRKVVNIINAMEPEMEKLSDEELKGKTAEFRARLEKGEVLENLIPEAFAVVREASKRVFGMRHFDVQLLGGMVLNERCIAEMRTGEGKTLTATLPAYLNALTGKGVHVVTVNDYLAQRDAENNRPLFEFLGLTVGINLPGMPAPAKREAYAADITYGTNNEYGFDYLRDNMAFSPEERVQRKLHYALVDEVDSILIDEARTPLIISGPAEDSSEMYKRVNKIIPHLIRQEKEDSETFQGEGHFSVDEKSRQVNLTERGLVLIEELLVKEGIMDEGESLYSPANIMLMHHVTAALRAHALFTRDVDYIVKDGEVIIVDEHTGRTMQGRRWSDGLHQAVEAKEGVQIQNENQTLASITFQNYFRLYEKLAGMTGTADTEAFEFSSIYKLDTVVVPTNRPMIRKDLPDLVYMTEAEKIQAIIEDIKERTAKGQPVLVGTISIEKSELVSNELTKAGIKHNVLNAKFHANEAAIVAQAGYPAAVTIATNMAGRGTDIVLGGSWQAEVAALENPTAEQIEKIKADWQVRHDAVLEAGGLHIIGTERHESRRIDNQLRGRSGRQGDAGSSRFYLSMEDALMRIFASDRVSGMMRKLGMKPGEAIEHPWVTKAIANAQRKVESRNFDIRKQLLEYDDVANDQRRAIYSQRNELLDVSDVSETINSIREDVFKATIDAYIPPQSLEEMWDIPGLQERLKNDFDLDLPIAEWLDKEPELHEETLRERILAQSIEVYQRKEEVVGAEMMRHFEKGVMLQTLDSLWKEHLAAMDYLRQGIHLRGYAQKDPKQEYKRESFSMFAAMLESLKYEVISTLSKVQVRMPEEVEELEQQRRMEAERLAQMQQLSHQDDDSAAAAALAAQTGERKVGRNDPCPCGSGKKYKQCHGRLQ

Compound	Percent Effect [1] [%]	Percent Effect [2] [%]	Percent Effect [3] [%]	Percent Effect [4] [%]	Percent Effect (Trypanosoma cruzi) [%]	Percent Effect [5] [%]	Percent Effect [6] [%]	Percent Effect (Homo sapiens) [%]	Percent Effect [7] [%]	Percent Effect [8] [%]	Percent Effect [9] [%]
Cc1ccc(C(=O)N2CCC3(CC2)CC(c2ccccc2)C(=O)N3)cn1 (stereo not given)	0.117	18.7	-5.79	-1.61	1.93	-48.9	18.1	4.12	1.04	27.5	-17.9
CC(=O)N1CCC2(CC1)COCCN2Cc1ccc(F)cc1	-4.99	8.11	4.11	-8.39	-4.2	-0.955	18.1	-2.37	-1.08	7.69	-1.77
O=C(CSc1ccccc1Cl)NS(=O)(=O)c1ccc2c(c1)OCCO2	-4.83	-21.1	27.8	4.23	1.69	-1.15	9.69	4.4	-15.2	-12.2	-10.3
COc1ccc(-c2nccnc2C2CCN(C(C)=O)CC2)cc1	-3.54	25.7	-4.6	-7.08	0.395	-3.48	11.7	8.34	1.07	9.09	-9.8
c1cnn(CC2CN(CCc3ccncc3)CCO2)c1 (stereo not given)	1.49	13	1.87	-13.5	-2.06	0.632	6.22	32	4.76	21.2	-16.1
Cc1nc(C)n(CC2CN(c3ncnc4[nH]ccc34)CCO2)n1 (stereo not given)	-2.48	11.4	24	-0.101	-3.38	-2.37	6	28.6	2.08	12.7	-20.9
CN(C)C(=O)N1CCN(CCn2nc3ccccn3c2=O)CC1	0.243	7.89	0.915	-3.62	-6.13	0	20.8	3.27	6.38	5.2	-5.93
CCOCCCNC(=O)c1cc(C)nc(N2CCCC2)n1	-10.2	12	-12.6	7.96	4.91	-11.1	5.36	8.1	1.06	10.3	-14
O=C(NCc1ccco1)[C@@H]1CCO[C@@H]2CCN(c3ccncn3)C[C@H]21	0.562	2.67	2.84	5.63	-5.02	-56.5	5.64	3.81	1.04	-25	-8.67
O=C1NCC2(CCCN(CCc3ccccc3)C2)Oc2ccccc21 (stereo not given)	-3.06	6.76	2.18	-8.67	-3.36	2.55	6.86	15.8	-1.07	6.49	-14.2
